Assay results: PubChem BioAssay (EPA / NIEHS)
Inconclusive results are not listed. Active and inactive are the calls of the source. Rule for the calls: active = hit-call score of the fitted dose curve at least 0.9, where 1 is the maximum; inconclusive = response in the unintended direction; inactive = score below 0.9.

What follows are molecules tested against Nucleoli Translocation, AR (gene 367) (UniProt P10275) (assay: UPITT_HCI_U2OS_AR_TIF2_Nucleoli_Agonist: University of Pittsburgh U2OS Androgen Receptor-Transcriptional Intermediary Factor 2 (AR-TIF2) Agonism High Content Imaging Assay for Nucleoli Translocation (AID 2283998)).
Sequence of Nucleoli Translocation, AR (gene 367) (P10275 whole entry, looked up, the tested form may be a part): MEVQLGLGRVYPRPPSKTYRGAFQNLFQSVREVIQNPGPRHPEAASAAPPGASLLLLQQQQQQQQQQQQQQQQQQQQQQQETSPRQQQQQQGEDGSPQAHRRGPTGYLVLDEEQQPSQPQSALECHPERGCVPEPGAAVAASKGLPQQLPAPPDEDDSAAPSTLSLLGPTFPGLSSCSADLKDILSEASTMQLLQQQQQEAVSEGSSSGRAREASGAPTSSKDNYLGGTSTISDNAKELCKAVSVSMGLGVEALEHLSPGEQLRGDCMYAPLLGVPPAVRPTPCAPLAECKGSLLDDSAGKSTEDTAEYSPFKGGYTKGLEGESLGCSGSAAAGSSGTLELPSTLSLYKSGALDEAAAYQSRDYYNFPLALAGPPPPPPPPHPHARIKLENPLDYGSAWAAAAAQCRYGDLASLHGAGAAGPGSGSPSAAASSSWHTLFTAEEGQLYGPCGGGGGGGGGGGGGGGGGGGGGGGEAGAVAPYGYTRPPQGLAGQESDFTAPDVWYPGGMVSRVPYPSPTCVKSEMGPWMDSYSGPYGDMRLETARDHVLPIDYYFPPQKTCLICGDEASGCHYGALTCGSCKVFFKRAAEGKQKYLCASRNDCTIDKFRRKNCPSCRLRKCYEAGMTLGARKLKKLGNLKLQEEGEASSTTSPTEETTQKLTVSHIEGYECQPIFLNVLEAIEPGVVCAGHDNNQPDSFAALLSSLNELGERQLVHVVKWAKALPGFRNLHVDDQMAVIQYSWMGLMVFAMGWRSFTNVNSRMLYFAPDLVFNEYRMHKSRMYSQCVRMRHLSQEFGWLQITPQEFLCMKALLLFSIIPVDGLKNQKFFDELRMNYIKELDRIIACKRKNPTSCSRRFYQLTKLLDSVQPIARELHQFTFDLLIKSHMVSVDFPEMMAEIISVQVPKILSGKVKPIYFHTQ
Source text: UPITT_AR_TIF2_PPIB is a cell-based, high-content imaging assay that uses U2OS, a human osteosarcoma cell line, expressing a human androgen receptor fused to red fluorescent protein and the coactivator TIF2 fused to green fluorescent protein. UPITT_HCI_U2OS_AR_TIF2_Nucleoli_Agonist is one of four assay components measured from the UPITT_AR_TIF2_PPIB assay. It is designed to make measurements of red fluorescence localized in the nucleolar region of the cell nucleus as detected with high-content fluorescent imaging.Data from the assay component UPITT_HCI_U2OS_AR_TIF2_Nucleoli_Agonist was analyzed into 1 assay endpoint. This assay endpoint, UPITT_HCI_U2OS_AR_TIF2_Nucleoli_Agonist, was analyzed in the positive analysis fitting direction relative to DMSO as the baseline of activity. Using a type of binding reporter, measures of receptor for gain-of-signal activity can be used to understand the binding at the pathway-level as it relates to the gene AR.
Daughter plates containing 2 uL of 10 mM compounds in DMSO were prepared and replicated from the 384-well Library of Pharmacologically Active Compounds (LOPAC) master plates using the Bravo outfitted with a 384-well transfer head. Aluminum adhesive plate seals were applied with an Abgene Seal-IT 100 (Rochester, NY) plate sealer, and the plates were stored at -20 C in a Matrical MatriMinistore (Spokane, WA) automated compound storage and retrieval system. For screening, LOPAC daughter plates were withdrawn from -20C storage, thawed to ambient temperature, centrifuged 1-2 min at 50 g, and the plate seals were removed before the transfer of 98 uL of serum-free tissue culture medium (SFM) into wells using the BioTek Microflo liquid handler (BioTek, Winooski, VT) to generate a 200 uM intermediate stock concentration of library compounds (2.0% DMSO). The diluted compounds were mixed by repeated aspiration and dispensation using a 384-well P30 dispensing head on the Evolution P3 (EP3) liquid handling platform (PerkinElmer, Waltham, MA) and then 5 uL of diluted compounds was transferred to the wells of assay plates. In the LOPAC screen, compounds were individually tested at a final concentration of 20 uM (0.2% DMSO). After the diluted compounds had been transferred from the daughter plates to the primary HCS assay plates, aluminum adhesive plate seals were applied and the diluted daughter plates were stored frozen at -20C. To confirm active compounds identified in the primary screen, we withdrew the LOPAC daughter plates containing the 200 uM intermediate concentration of library compounds (2.0% DMSO) from -20C storage, thawed them to ambient temperature, centrifuged them for 1-2 min at 50 g, and removed the plate seals. A work list was generated to direct the Multiprobe Janus liquid handling platform (PerkinElmer) to cherry pick 75 uL from the wells of the diluted daughter plates that were flagged active in the primary screen and to reformat these into a 384-well plate hit confirmation daughter plate. Five microliters of primary HCS active compounds was then transferred into triplicate wells of assay plates using a 384-well P30 dispensing head on the Evolution P3 (EP3) liquid handling platform (PerkinElmer). […] Daughter plates containing 2 uL of the serially diluted compounds in DMSO were prepared and replicated from the 384-well serial dilution master plates using the Bravo outfitted with a 384-well transfer head. Aluminum adhesive plate seals were applied and plates were stored at -20C. For testing in the bioassays, daughter plates were withdrawn from -20C storage, thawed to ambient temperature, centrifuged for 1-2 min at 50 g, and the plate seals were removed before the transfer of 38 uL of SFM into wells using the BioTek Microflo liquid handler (BioTek) to generate an intermediate stock concentration of library compounds ranging from 1.95 to 500 uM (5.0% DMSO). […]
For `O=c1c(-c2ccc(O)cc2)coc2cc(O)cc(O)c12`, the outcome was “inactive”. `Oc1ccc2ccccc2c1` was tested, and the outcome was “inactive”. With `Cc1cc(F)ccc1-c1cc(N2CC[C@@H](O)[C@H]2CO)ncc1N(C)C(=O)C(C)(C)c1cc(C(F)(F)F)cc(C(F)(F)F)c1` the AC50 was 40.8 µM (active). With `Cc1ccc(C(C)C)cc1` the outcome was “inactive”. `COCC(C)OCC(C)OCC(C)O` (stereo unspecified) was tested, and the outcome was “inactive”. `O=C(O)Cn1c(=O)n(Cc2ccc(Br)cc2F)c(=O)c2ccc(Cl)cc21` was tested, and the outcome was “inactive”. In the case of `CN(C)c1ccc(C(=C2C=CC(=[N+](C)C)C=C2)c2ccc(N(C)C)cc2)cc1`, the AC50 is reported as 14.6 µM (active). With `NC(=O)c1nc(-c2cccc(-c3cc(F)ccc3OCC(F)(F)C(F)(F)F)c2)n[nH]1` the AC50 was 13.2 µM (active). `CCN(Cc1cccnc1)C(=O)c1cccc(Cl)c1[C@]1(C)C(=O)N(Cc2ccc(OC)cc2OC)c2ccc(Cl)cc21` was tested, and the outcome was “inactive”. With `CCCCOC(=O)c1ccc(O)cc1` the outcome was “inactive”. For `Cc1c2ccccc2c(C)c2c1ccc1ccccc12`, the outcome was “inactive”. With `OCCO` the outcome was “inactive”. With `Cc1occc1C(=O)Nc1ccc(C(=O)N2CCC(F)(F)/C(=C\C(=O)N3CCC(N4CCCCC4)CC3)c3ccccc32)cc1` the outcome was “inactive”. `NCc1cccc(C2CCN(C(=O)c3ccc(C#Cc4ccccc4F)o3)CC2)c1` was tested, and the outcome was “inactive”. `CCCC(=O)OCCC(C)C` was tested, and the outcome was “inactive”. In the case of `COc1cc(C(=O)NC2CCN(C)CC2)ccc1Nc1ncc2c(n1)N(C1CCCC1)CC(F)(F)C(=O)N2C`, the AC50 is reported as 46.5 µM (active).
